From the supplement of paper PMC4709259
Structures can show the parent of a compound that is named as a salt. ± gives the standard deviation.

Key:
Jurkat [1] = experiment: mean cell size (FSC-A) relative to DMSO control (fraction of control); higher = larger cells; conditions: 48 h
In short: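 Jurkat cells at 600 cells/µl were incubated for 1 h and then treated for 48h with the Enzo Screen-Well FDA Approved Drug Library v2.0 at 25µM, with DMSO at 0.9% (v/v) final. Compounds that reduced counts below 20% of controls were retested in 10-fold dilutions down to 25nM. Cell count and mean cell size, taken as forward scatter area, were measured by flow cytometry relative to solvent-only controls. Each plate carried 6-12 controls, and values are means of 3 biological replicates.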

Jurkat [2] = experiment: cell count relative to DMSO control (fraction of control); higher = more cells (less growth inhibition); conditions: 48 h

| Structure (SMILES) | mean cell size (Jurkat [1]) | cell count (Jurkat [2]) |
| --- | --- | --- |
| C#C[C@]1(O)CC[C@H]2[C@@H]3CCC4=Cc5oncc5C[C@]4(C)[C@H]3CC[C@@]21C [Danazol] (concentration: 25 µM) | 0.995 ± 0.026 | 0.92 ± 0.08 |
| CC1(C)NC(=O)N(c2ccc([N+](=O)[O-])c(C(F)(F)F)c2)C1=O [Nilutamide] (concentration: 25 µM) | 0.954 ± 0.029 | 0.638 ± 0.066 |
| CCN(CC)CCOC(=O)C1(C2CCCCC2)CCCCC1 [Dicyclomine·HCl] (concentration: 25 µM) | 0.9222 ± 0.0091 | 0.922 ± 0.054 |
| CC1(C)O[C@@H]2C[C@H]3[C@@H]4CCC5=CC(=O)C=C[C@]5(C)[C@@]4(F)[C@@H](O)C[C@]3(C)[C@]2(C(=O)CO)O1 [Triamcinolone Acetonide] (concentration: 25 µM) | 0.997 ± 0.039 | 0.789 ± 0.084 |
| CC(C)(O)c1ccccc1CC[C@@H](SCC1(CC(=O)O)CC1)c1cccc(/C=C/c2ccc3ccc(Cl)cc3n2)c1 [Montelukast·Na] (concentration: 25 µM) | 1.02 ± 0.077 | 0.476 ± 0.16 |
| COc1ccc2c3c1O[C@H]1C[C@@H](O)C=C[C@@]31CCN(C)C2 [Galantamine·HBr] (concentration: 25 µM) | 0.976 ± 0.01 | 0.701 ± 0.14 |
| CC[C@H]1OC(=O)[C@H](C)[C@@H](O[C@H]2C[C@@](C)(OC)[C@@H](O)[C@H](C)O2)[C@H](C)[C@@H](O[C@@H]2O[C@H](C)C[C@H](N(C)C)[C@H]2O)[C@](C)(O)C[C@@H](C)C(=O)[C@H](C)[C@@H](O)[C@]1(C)O [Erythromycin] (concentration: 25 µM) | 0.97 ± 0.038 | 0.871 ± 0.061 |
| CC(=O)[C@H]1CC[C@H]2[C@@H]3CCC4=CC(=O)CC[C@]4(C)[C@H]3CC[C@]12C [Progesterone] (concentration: 25 µM) | 1 ± 0.045 | 0.755 ± 0.052 |
| Cn1c(=O)c2nc[nH]c2n(C)c1=O [Theophylline] (concentration: 25 µM) | 0.947 ± 0.041 | 1.05 ± 0.031 |
| CCCN1CCCC[C@H]1C(=O)Nc1c(C)cccc1C [Ropivacaine·HCl Monohydrate] (concentration: 25 µM) | 0.978 ± 0.014 | 0.995 ± 0.057 |
| NC(=O)c1ncn([C@@H]2O[C@H](CO)[C@@H](O)[C@H]2O)n1 [Ribavirin] (concentration: 25 µM) | 0.9983 ± 0.0034 | 0.625 ± 0.077 |
| CC(C)(C)NC(=O)[C@@H]1C[C@@H]2CCCC[C@@H]2CN1C[C@@H](O)[C@H](Cc1ccccc1)NC(=O)[C@H](CC(N)=O)NC(=O)c1ccc2ccccc2n1 [Saquinavir Mesylate] (concentration: 25 µM) | 0.963 ± 0.0039 | 0.648 ± 0.065 |
| NCCC(O)(P(=O)(O)O)P(=O)(O)O [Pamidronate Disodium  Pentahydrate (Pamidronic Acid)] (concentration: 25 µM) | 0.967 ± 0.034 | 0.822 ± 0.023 |
| COc1cc2nc(N3CCN(C(=O)C4CCCO4)CC3)nc(N)c2cc1OC (stereo not given) [Terazosin·HCl] (concentration: 25 µM) | 0.997 ± 0.047 | 0.607 ± 0.059 |
| CN(C)CCC=C1c2ccccc2C=Cc2ccccc21 [Cyclobenzaprine·HCl] (concentration: 25 µM) | 1 ± 0.041 | 0.631 ± 0.094 |
| CN1C(C(=O)Nc2ccccn2)=C(O)c2ccccc2S1(=O)=O [Piroxicam] (concentration: 25 µM) | 0.9597 ± 0.0066 | 0.738 ± 0.07 |
| CC(=O)OCC[N+](C)(C)C [Acetylcholine Chloride] (concentration: 25 µM) | 0.999 ± 0.056 | 0.68 ± 0.19 |
| COC(c1ccccc1)(c1ccccc1)[C@H](Oc1nc(C)cc(C)n1)C(=O)O [Ambrisentan] (concentration: 25 µM) | 0.975 ± 0.043 | 0.757 ± 0.088 |
| C=CC(N)CCC(=O)O (stereo not given) [Vigabatrin] (concentration: 25 µM) | 1.002 ± 0.0073 | 0.829 ± 0.075 |
| Cc1ccc(N(CC2=NCCN2)c2cccc(O)c2)cc1 [Phentolamine·HCl] (concentration: 25 µM) | 1.09 ± 0.072 | 0.612 ± 0.16 |
| CSc1ccc2c(c1)N(CCC1CCCCN1C)c1ccccc1S2 (stereo not given) [Thioridazine·HCl] (concentration: 2.5 µM) | 1.08 ± 0.014 | 0.646 ± 0.18 |
| CCCCCCCCc1ccc(CCC(N)(CO)CO)cc1 [Fingolimod] (concentration: 25 µM) | 1.03 ± 0.035 | 0.953 ± 0.12 |
| Nc1nc(NC2CC2)c2ncn([C@H]3C=C[C@@H](CO)C3)c2n1 [Abacavir Sulfate] (concentration: 25 µM) | 1.1 ± 0.033 | 0.858 ± 0.15 |
| Cc1nnc(C(=O)NC(C)(C)c2nc(C(=O)NCc3ccc(F)cc3)c(O)c(=O)n2C)o1 [Raltegravir] (concentration: 25 µM) | 0.9483 ± 0.0067 | 0.569 ± 0.11 |
| CN(C)CCCC1(c2ccc(F)cc2)OCc2cc(C#N)ccc21 (stereo not given) [Citalopram·HBr] (concentration: 25 µM) | 0.951 ± 0.031 | 1.15 ± 0.039 |
